Each structure is given as a SMILES string. Values without a mark were called inactive.

DuctApe activity index data for 38 compounds are collected here from the supplement of paper PMC6518042.

For one experiment, the system named is Pectobacterium parmentieri SCC3193. Briefly: DuctApe activity index (growth/respiration on compound as sole nutrient source, blank-subtracted) (activity index (0-3)); higher = stronger utilization of the compound, active = 3 or more. The settings on record: nutrient role (plate category): carbon. As for the experimental part: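 Biolog Phenotype Microarray plates PM1, PM2A (carbon), PM3 (nitrogen) and PM4 (phosphorus/sulfur) inoculated with P. parmentieri SCC3193 in M9-C minimal salts medium with Biolog dye A, and read in the OmniLog for 46 h. Each well was tested in triplicate and the experiment was run twice. DuctApe computed a blank-subtracted activity index (AV, 0-3) from the mean curves; growth is positive at AV >= 3 and negative at AV <= 2.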
For `NCCCC[C@H](N)C(=O)O` [L-Lysine], the DuctApe activity index is 0. For the compound `COC(=O)C(C)=O` [Methylpyruvate], the DuctApe activity index is 3 (active). Turning to `C[C@@H](O)CC(=O)O` [b-Hydroxybutyric acid], the DuctApe activity index is 0. On the same count and under the same terms, to `C=C(CC(=O)O)C(=O)O` [Itaconic acid] belongs 0.

`CC(=O)N[C@@H]1[C@@H](O)[C@H](O)[C@@H](CO)O[C@@H]1O` [N-Acetyl-D-Glucosamine]: the DuctApe activity index was 3 (active). Regarding `O=C(O)CC(O)C(=O)O` (racemic) [DL-Malic acid], the DuctApe activity index was 3 (active).

Take `CC(=O)N[C@H]1C(O)O[C@H](CO)[C@H](O)[C@@H]1O` (stereo partly drawn) [N-Acetyl-D-Galactosamine]: the DuctApe activity index was 3 (active).

With `N[C@@H](CCO)C(=O)O` [L-Homoserine], the DuctApe activity index was 0. `N[C@@H](CCC(=O)O)C(=O)O` [L-Glutamic acid]: the DuctApe activity index was 2. For the compound `O=C(CO)[C@@H](O[C@H]1O[C@H](CO)[C@@H](O)[C@H](O)[C@H]1O)[C@H](O)[C@H](O)CO` [Turanose], the DuctApe activity index was 0. The same measure, in the same setting: to `CC[C@H](C)[C@H](N)C(=O)O` [L-Isoleucine] belongs 0. Still for that read-out and setting: to `C[C@H](N)C(=O)NCC(=O)O` belongs 0; to `O=C(O)CCC(=O)O` [Succinic acid], 3 (active). Take `CC(=O)N[C@@H](CCC(=O)O)C(=O)O` [N-Acetyl-L-Glutamic acid]: the DuctApe activity index was 0.

With `C[C@H](N)C(=O)O` [L-Alanine], the DuctApe activity index is 0. On the same count and under the same terms, to `N[C@@H](Cc1c[nH]cn1)C(=O)O` [L-Histidine] belongs 0; to `NCC(=O)N[C@@H](CCC(=O)O)C(=O)O`, 0; to `O=c1ccn([C@@H]2O[C@H](CO)[C@@H](O)[C@H]2O)c(=O)[nH]1` [Uridine], 1. On to `N[C@H](CC(=O)O)C(=O)O` [D-Aspartic acid], for which the DuctApe activity index was 3 (active). On the same count and under the same terms, the result for `CC(N)=O` [Acetamide] reads 0; that for `N=C(N)NCCC[C@H](N)C(=O)O` [L-Arginine], 0; that for `N[C@@H](Cc1ccccc1)C(=O)O` [L-Phenylalanine], 0. Turning to `COC(=O)[C@@H](C)O` [D-Lactic acid Methyl Ester], the DuctApe activity index is 1. Still for that read-out and setting: the result for `NCCCCN` [Putrescine] reads 0; that for `O=P(O)(O)O[C@H]1O[C@H](CO)[C@@H](O)[C@H](O)[C@H]1O` [D-Glucose-1-Phosphate], 0; that for `CC(C)C[C@H](N)C(=O)O` [L-Leucine], 1.

The experiment is the same for the next values; noted with them: nutrient role (plate category): nitrogen.
On to `NCCCC[C@H](N)C(=O)O` [L-Lysine], for which the DuctApe activity index was 0. `CC(=O)N[C@@H]1[C@@H](O)[C@H](O)[C@@H](CO)O[C@@H]1O` [N-Acetyl-D-Glucosamine]: the DuctApe activity index is 3 (active). For `CC(=O)N[C@H]1C(O)O[C@H](CO)[C@H](O)[C@@H]1O` (stereo partly drawn) [N-Acetyl-D-Galactosamine], the DuctApe activity index is 3 (active).

Consider `N[C@@H](CCO)C(=O)O` [L-Homoserine], for which the DuctApe activity index was 0. `N[C@@H](CCC(=O)O)C(=O)O` [L-Glutamic acid]: the DuctApe activity index is 1. The same measure, in the same setting: the result for `CC[C@H](C)[C@H](N)C(=O)O` [L-Isoleucine] reads 0; that for `C[C@H](N)C(=O)NCC(=O)O`, 0. On the same count and under the same terms, to `N[C@@H](CS)C(=O)O` [L-Cysteine] belongs 0. On the same count and under the same terms, the result for `O=NO` [Nitrite] reads 0; that for `CC(=O)N[C@@H](CCC(=O)O)C(=O)O` [N-Acetyl-L-Glutamic acid], 0; that for `C[C@H](N)C(=O)O` [L-Alanine], 0. On to `N[C@@H](Cc1c[nH]cn1)C(=O)O` [L-Histidine], for which the DuctApe activity index is 0. Same read-out and setting: the result for `NCC(=O)N[C@@H](CCC(=O)O)C(=O)O` reads 1; that for `CSCC[C@H](NC(=O)CN)C(=O)O`, 0; that for `O=c1ccn([C@@H]2O[C@H](CO)[C@@H](O)[C@H]2O)c(=O)[nH]1` [Uridine], 0. Regarding `N[C@H](CC(=O)O)C(=O)O` [D-Aspartic acid], the DuctApe activity index was 2. As to `CC(N)=O` [Acetamide], the DuctApe activity index was 0. Same read-out and setting: to `N=C(N)NCCC[C@H](N)C(=O)O` [L-Arginine] belongs 0; to `N[C@@H](Cc1ccccc1)C(=O)O` [L-Phenylalanine], 0.

For `NCCCCN` [Putrescine], the DuctApe activity index was 0. The same measure, in the same setting: the result for `CC(C)C[C@H](N)C(=O)O` [L-Leucine] reads 0; that for `NCCCC[C@@H](N)C(=O)O` [D-Lysine], 0.

Staying with this experiment, now noted: nutrient role (plate category): phosphate & sulphur.
For the compound `Nc1ncnc2c1ncn2[C@@H]1O[C@H](CO)[C@@H](O)[C@H]1OP(=O)(O)O` [Adenosine 2`-Monophosphate], the DuctApe activity index is 2. The same measure, in the same setting: the result for `NC(Cc1ccc(OP(=O)(O)O)cc1)C(=O)O` (stereo in doubt) [O-Phospho-D-Tyrosine] reads 2; that for `N[C@@H](CS)C(=O)O` [L-Cysteine], 0; that for `CSCC[C@@H](N)C(=O)O` [D-Methionine], 2. Consider `C[S+]([O-])CC[C@H](N)C(=O)O` (stereo partly drawn) [L-Methionine Sulfoxide], for which the DuctApe activity index was 1. With `N[C@@H](CSCSC[C@H](N)C(=O)O)C(=O)O` [L-Djenkolic acid], the DuctApe activity index is 1.

Turning to `Cc1cn([C@H]2C[C@H](O)[C@@H](COP(=O)(O)O)O2)c(=O)[nH]c1=O` [Thymidine 5`-Monophosphate], the DuctApe activity index is 2.

Turning to `O=S(=O)(O)O` [Sulfate], the DuctApe activity index is 1.

As to `CSCC[C@H](NC(=O)CN)C(=O)O`, the DuctApe activity index is 1.

With `CSCCC(NC(C)=O)C(=O)O` (racemic) [N-Acetyl-D,L-Methionine], the DuctApe activity index is 2. On the same count and under the same terms, the result for `O=P(O)(O)O[C@H]1O[C@H](CO)[C@@H](O)[C@H](O)[C@H]1O` [D-Glucose-1-Phosphate] reads 1.
